MEP2-GFP yeast – modulators of MEP2-GFP levels in yeast, primary screen, S. cerevisiae, multiplex flow cytometry, MLPCN library | AID 2016, 2009 | 330,000 tested, 0.51% active | GFP response vs DMSO, % at 10 µM | S. cerevisiae MEP2-GFP strain, 3 h; 100% = DMSO control level;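 active = GFP response versus DMSO above a set limit, roughly screen mean plus 3 SD, cut at about 180% in these data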;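 also: median GFP fluorescence of the barcode-gated MEP2-GFP cells per well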
LAP4 TOR yeast – modulators of LAP4-GFP expression in yeast, primary screen, S. cerevisiae, multiplex flow cytometry, MLPCN library; 3 h; median GFP as percent of DMSO wells; GFP response vs DMSO, % at 10 µM; 320,000 tested, 0.34% active;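 active = GFP response vs DMSO above a set limit, about the screen mean plus 3 SD, cut at about 150% in these data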
RPL19A-GFP yeast – RPL19A-GFP expression modulators in yeast, primary screen, cell-based, S. cerevisiae, multiplex flow cytometry, MLPCN; S. cerevisiae RPL19A-GFP strain, 3 h; hits give low values; percent response vs DMSO, % at 10 µM; 330,000 tested, 0.3% active;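 active = percent response vs DMSO below 50%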;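 also: median channel GFP fluorescence of the barcoded RPL19A-GFP strain; lower means less RPL19A-GFP as with rapamycin TOR inhibition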
AGP1-GFP MLPCN – modulators of AGP1-GFP expression in yeast TOR pathway, primary screen, cell-based, multiplex flow cytometry, S. cerevisiae, MLPCN library; 3 h; GFP as percent of DMSO wells; GFP response vs DMSO, % at 10 µM; 320,000 tested, 0.02% active; AID 2066, 2009;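 active = GFP response relative to DMSO above a set limit, near screen average plus 3 SD, cut at about 150% in these data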;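 also: median GFP channel fluorescence of the gated AGP1 strain per well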
CIT2-GFP yeast – modulators of CIT2-GFP expression in yeast, primary screen, S. cerevisiae, GFP fusion, multiplex flow cytometry, MLPCN library. S. cerevisiae CIT2-GFP strain, 3 h; 100 means same as DMSO wells. GFP response vs DMSO, % at 10 µM. 320,000 tested, 0.065% active;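 active = GFP response relative to DMSO above a set limit, near the screen mean plus 3 SD, cut at about 150% in these data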;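 also: ratio of well median GFP fluorescence to mean of DMSO wells on the plate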
LAP4 cherry2 – LAP4-GFP expression modulators in yeast, confirmation, cell-based, second cherry pick, flow cytometry. shares compounds with LAP4 TOR yeast. GFP response vs DMSO, % at 10 µM. 590 tested, 20% active. S. cerevisiae LAP4-GFP strain, 3 h. AID 2621, 2010;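 active = GFP signal as percent of the solvent control above about 150%, meaning raised reporter expression, limit read from the data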
MEP2 cherry2 – modulators of MEP2-GFP levels in yeast, confirmation, S. cerevisiae, flow cytometry GFP, second cherry picks. S. cerevisiae MEP2-GFP strain, 3 h. GFP response vs DMSO, % at 10 µM. AID 2622, 2010. shares compounds with LAP4 TOR yeast. 590 tested, 10% active;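 active = GFP signal above 150% of the solvent control wells, that is a rise of more than half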;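 also: median channel GFP fluorescence of all gated yeast cells per well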
RPL19A-GFP pick2 – RPL19A-GFP modulators in TOR pathway yeast, confirmation, cell-based, S. cerevisiae, flow cytometry, second cherry pick. S. cerevisiae RPL19A-GFP strain, 3 h; hits give low values; 100% means same as DMSO wells. 590 tested, 3% active. shares compounds with LAP4 TOR yeast. GFP response vs DMSO, % at 10 µM;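 active = under 65% GFP response relative to DMSO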;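 also: median GFP channel fluorescence per well over the all cells gate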
CIT2-GFP pick2 – modulators of CIT2-GFP expression in yeast, confirmation, flow cytometry, second cherry pick, single plex; shares compounds with LAP4 TOR yeast; 590 tested, 8% active; S. cerevisiae CIT2-GFP strain, 3 h; DMSO control wells read 100%; AID 2624, 2010; GFP response vs DMSO, % at 10 µM;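 active = GFP response vs DMSO above about 150%, limit read from the data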;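 also: median green fluorescence per well over all gated yeast cells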
AGP1-GFP pick2 – AGP1-GFP expression modulators, hit retest, confirmation, cell-based, flow cytometry, S. cerevisiae, cherry pick set 2; S. cerevisiae AGP1-GFP strain, 3 h; percent response vs DMSO, % at 10 µM; shares compounds with LAP4 TOR yeast; 590 tested, under 10 active;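 active = over 150 percent of DMSO response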;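 also: median GFP channel fluorescence over all cells without mother daughter split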
s288c autofluor – compound autofluorescence in yeast s288c, dose response, artefact control for yeast TOR pathway GFP screen, s288c strain. shares compounds with LAP4 TOR yeast. AID 2757, 2010. S. cerevisiae s288c, 520 nm autofluorescence, flow cytometry, 3 h; hits give high values; zero means same as solvent-only cells. 610 tested, under 10 active. fluorescence change (kMESF span) at 33 µM;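 active = fluorescence span over the dose series, or activity score, above about 33, limit read from the data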
s288c autofl DR – autofluorescence of compounds in yeast s288c, dose response, artefact control for yeast TOR pathway GFP screen, primary hits, KU SAR, s288c parental | AID 488829, 2010 | shares compounds with LAP4 TOR yeast | 110 tested, under 10 active | fluorescence change (span) at 33 µM | S. cerevisiae s288c parental, compound autofluorescence, flow cytometry, 3 h;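 active = fluorescence change span, or the activity score built from it, above 25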
TORC1 bypass – wild-type yeast growth inhibition sparing TORC1 bypass cells, mechanism study for yeast TOR pathway GFP screen, BY4741 wild type, TORC1 bypass strain. S. cerevisiae BY4741 spot growth rating, 48-72 h; hits give low values. shares compounds with LAP4 TOR yeast. growth rating (0-3) at 30 µM. 120 tested, under 10 active;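 active = growth rating at most 1 for wild type yeast while the TORC1 bypass strain still grows fully, rated 3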
A number is an active result; 0 = inactive; - = not tested or not shown. Compounds with a hit are over-represented: about 0.93% of the library has one in this group of screens.

SMILES | MEP2-GFP yeast | LAP4 TOR yeast | RPL19A-GFP yeast | AGP1-GFP MLPCN | CIT2-GFP yeast | s288c autofluor | others
Cc1nn(C)c(C)c1N1C(=O)c2cccc3c(Br)ccc(c23)C1=O | 0 | 0 | 0 | 0 | 0 | 0
O=C(N/N=C/c1cccc([N+](=O)[O-])c1)C(=O)N1CCCCCC1 | 0 | 0 | 0 | 0 | 0 | -
COc1ccc(S(=O)(=O)N2CCCCCC2)cc1C(=O)NC1(C)CCS(=O)(=O)C1 (stereo unspecified) | 0 | 0 | 0 | 0 | 0 | -
CSc1nnc(-c2cc3c(s2)-c2ccccc2CC3)o1 | 0 | 151.3 | 0 | 0 | 0 | - | LAP4 cherry2=0;MEP2 cherry2=0;RPL19A-GFP pick2=0;CIT2-GFP pick2=0;AGP1-GFP pick2=0
CCN(c1ccccc1)S(=O)(=O)c1ccc(OC)c(NC(=O)c2cccs2)c1 | 0 | 0 | 0 | 0 | 0 | -
CNc1nc(N)c([N+](=O)[O-])c(Nc2cccc(Cl)c2)n1 | 0 | 0 | 0 | 0 | 0 | - | s288c autofl DR=0;TORC1 bypass=0
Cc1cc(C)cc(NC(=O)CN2CCc3cc4c(cc3C2C)OCCCO4)c1 (stereo unspecified) | 193 | 0 | 0 | 0 | 0 | - | LAP4 cherry2=0;MEP2 cherry2=0;RPL19A-GFP pick2=0;CIT2-GFP pick2=0;AGP1-GFP pick2=0
COc1ccc(NC(=O)CSc2nc3[nH]ncc3c(=O)[nH]2)c(OC)c1 | 0 | 0 | 0 | 0 | 0 | -
CCN(c1ccccc1)S(=O)(=O)c1ccc(OC)c(NC(=O)c2cc(F)c(F)c(F)c2F)c1 | 0 | 177 | 0 | 0 | 0 | - | LAP4 cherry2=0;MEP2 cherry2=0;RPL19A-GFP pick2=0;CIT2-GFP pick2=0;AGP1-GFP pick2=0
O=c1cc(Cn2ccnc2)c2cc(O)ccc2o1 | 0 | 0 | 0 | 0 | 0 | -
CC1(C)CCC[C@]2(C)[C@H]3CC(=O)O[C@]3(C)CC[C@@H]12 | 0 | 0 | 0 | 0 | 0 | -
O=c1c2c([N+](=O)[O-])cc([N+](=O)[O-])cc2sn1Cc1ccccc1 | 0 | 0 | 0 | 0 | 0 | -
CC(C)OC(=O)CSc1nc2ncccc2[nH]1 | 0 | 171 | 0 | 0 | 0 | - | LAP4 cherry2=0;MEP2 cherry2=0;RPL19A-GFP pick2=0;CIT2-GFP pick2=0;AGP1-GFP pick2=0
O=C(O)C(=O)Cc1c[nH]c2ccccc12 | 0 | 0 | 0 | 0 | 0 | -
O=C(c1ccc(COc2ccc(Cl)cc2Cl)o1)N1CCCC1 | 0 | 0 | 0 | 0 | 0 | -
NC(=O)c1ccc(NC(=O)C2CCCC2)cc1 | 0 | 0 | 0 | 0 | 0 | -
Cc1cc(C)cc(NC(=O)COC(=O)COc2cccc3c2OC(C)(C)C3)c1 | 0 | 0 | 0 | 0 | 0 | -
N#Cc1cc([N+](=O)[O-])c(-n2nnc3ccccc32)c([N+](=O)[O-])c1 | 0 | 206 | 0 | 0 | 0 | 0
COc1ccc([N+](=O)[O-])c(S(=O)(=O)c2ccccc2)n1 | 0 | 218.5 | 0 | 0 | 0 | 0 | s288c autofl DR=0;TORC1 bypass=0
Fc1ccc(NC(=S)Nc2ccc3nccnc3c2)cc1 | 0 | 170.6 | 0 | 0 | 0 | - | LAP4 cherry2=0;MEP2 cherry2=0;RPL19A-GFP pick2=0;CIT2-GFP pick2=0;AGP1-GFP pick2=0
Nc1nc(Nc2cccc(F)c2)nc(Nc2cccc(F)c2)c1[N+](=O)[O-] | - | - | - | - | - | - | s288c autofl DR=0;TORC1 bypass=0
Cc1ccc(/C=N/Nc2ncc(Cl)cc2Cl)s1 | 0 | 298 | 0 | 0 | 0 | 0
CCN(Cc1ccccc1)C(=O)C(=O)c1cn(CC(=O)N2CCCC2)c2ccccc12 | 0 | 0 | 0 | 0 | 178 | - | LAP4 cherry2=0;MEP2 cherry2=0;RPL19A-GFP pick2=0;CIT2-GFP pick2=0;AGP1-GFP pick2=0
CSC1=NS(=O)(=O)c2c(C)nn(C)c2S1 | 0 | 153.7 | 0 | 0 | 0 | 0 | s288c autofl DR=0;TORC1 bypass=0
CC1(C)Cc2c(sc(NC(=O)c3ccc4c(c3)OCCO4)c2C(N)=O)C(C)(C)N1 | 0 | 0 | 0 | 0 | 153 | - | LAP4 cherry2=0;MEP2 cherry2=0;RPL19A-GFP pick2=0;CIT2-GFP pick2=0;AGP1-GFP pick2=0
SMILES | MEP2-GFP yeast | LAP4 TOR yeast | RPL19A-GFP yeast | AGP1-GFP MLPCN | CIT2-GFP yeast | s288c autofluor | others
CC(=O)Nc1ccc(S(=O)(=O)NCCc2cn3nc(C)c(C)nc3n2)cc1 | 0 | 0 | 0 | 0 | 0 | -
CC1=NN(c2ccccc2)C(=O)C1C(c1ccccc1[N+](=O)[O-])C(C#N)C#N (stereo unspecified) | - | - | - | - | - | - | s288c autofl DR=0;TORC1 bypass=0
NC(=O)C1CCN(C(=O)c2cc(Cl)c3c(c2)OCCO3)CC1 | 0 | 182.8 | 0 | 0 | 0 | - | LAP4 cherry2=0;MEP2 cherry2=0;RPL19A-GFP pick2=0;CIT2-GFP pick2=0;AGP1-GFP pick2=0
COc1cc(OC)cc(-c2c(C#Cc3ccsc3)c3cc(-c4ccc5c(c4)OCO5)ccc3n2C)c1 | 0 | 0 | 0 | 0 | 0 | -
Cc1cc(C(=O)NNC(=O)Cc2ccc(Cl)cc2)c(C)o1 | 0 | 0 | 0 | 0 | 0 | -
CC(=O)Oc1ccc(N2C(=O)C3C4C=CC(CO)(O4)C3C2=O)cc1 (stereo unspecified) | 0 | 0 | - | 0 | 0 | 0
COc1cc(C=C2C(=O)c3ccccc3C2=O)cc(OC)c1OC | 0 | 0 | 0 | 0 | 0 | 0 | LAP4 cherry2=0;MEP2 cherry2=0;RPL19A-GFP pick2=0;CIT2-GFP pick2=0;AGP1-GFP pick2=0
Cc1ccc(C2=NOC(=O)/C2=C\c2ccc(C)o2)cc1 | 0 | 202.9 | 0 | 0 | 0 | 0 | s288c autofl DR=0;TORC1 bypass=0

Screens: PubChem BioAssay, NMMLSC
